Experimental data taken from PubChem BioAssay (NCI).
Compounds without any hit were thinned out: in the full panel of roughly 79,000, 15% have a hit. Active and inactive are the calls of the source. No stated cut-off is given here; in the data, active means growth inhibition above about 70%; inactive means the rest.

Experiments:
[1] = NCI Yeast Anticancer Drug Screen. Data for the rad50 strain (AID 155);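 further: 0% = growth of vehicle-only cultures of the same strain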; details: S. cerevisiae rad50 strain growth inhibition, active compounds read high
Outline: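 Yeast carrying a defined DNA repair defect were exposed to test compounds, and growth was compared with vehicle-treated controls to give percent inhibition.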

[2] = NCI Yeast Anticancer Drug Screen. Data for the mec2-1 strain (AID 157); details: S. cerevisiae mec2-1 strain, active compounds read high
Outline: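 Growth inhibition is read against vehicle-treated controls after compound exposure of the mec2-1 yeast strain, which is defective in DNA damage repair or cell cycle control.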

[3] = NCI Yeast Anticancer Drug Screen. Data for the sgs1 mgt1 strain (AID 161);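 further: 0% = growth of cultures given vehicle only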; details: S. cerevisiae sgs1 mgt1 strain, active compounds read high
Outline: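 This yeast growth screen uses a strain with defined DNA-repair lesions; compound-treated growth is compared with vehicle-treated growth.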

[4] = NCI Yeast Anticancer Drug Screen. Data for the cln2 rad14 strain (AID 165);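 further: 0% = growth equal to vehicle treated cultures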; details: S. cerevisiae cln2 rad14 strain, active compounds read high
Outline: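 Growth inhibition, relative to vehicle-treated controls, is the read-out. The test organism is a yeast strain with defined genetic alterations, cln2 rad14.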

[5] = NCI Yeast Anticancer Drug Screen. Data for the bub3 strain (AID 167); details: S. cerevisiae bub3 mutant strain, active compounds read high
Outline: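 Compounds were applied to a genetically altered yeast strain carrying a cell-cycle control defect. Growth inhibition was scored against vehicle-treated controls.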

[6] = NCI Yeast Anticancer Drug Screen. Data for the mlh1 rad18 strain (AID 175); details: S. cerevisiae mlh1 rad18 strain growth inhibition, active compounds read high
Outline: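 Cells of a genetically altered yeast strain, deficient in DNA damage repair, were treated with compound. Their growth was then compared with that of vehicle-treated cultures to give inhibition.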

[7] = at 5.0 µM (retest, dose inferred, filed as 0.5)
[8] = at 50.0 µM (retest, dose inferred, filed as 5.0)

Measured: growth inhibition

CC1=NN(c2nc(N)nc(C(C)Sc3cc(Cl)c(C)cc3S(N)(=O)=O)n2)C(C)(C)C1 (configuration not stated)
inactive: [1]; [7] 4% | [1]; [8] 18% | [1]; at 50.0 µM -51% | [2]; [7] -1% | [2]; [8] -24% | [2]; at 50.0 µM -25.8% | [3]; [7] 8% | [3]; [8] 1% | [3]; at 50.0 µM -10.6% | [4]; [7] 29% | [4]; [8] -6% | [4]; at 50.0 µM 40.9% | [5]; [7] 41% | [5]; [8] 26% | [5]; at 50.0 µM -17.1% | [6]; [7] -6% | [6]; [8] 0% | [6]; at 50.0 µM 2.9%

CCN(CC)CCCC(Nc1c2ccc(Cl)cc2nc2ccc(OC)cc12)c1cccs1 (configuration not stated)
active: [1]; [7] 91% | [1]; [8] 74% | [1]; at 50.0 µM 81.5% | [2]; [7] 91% | [2]; [8] 72% | [3]; [7] 92% | [3]; [8] 75% | [4]; [7] 87% | [4]; at 50.0 µM 74.8% | [5]; [7] 90% | [6]; [7] 91% | [6]; [8] 72%
inactive: [2]; at 50.0 µM 35.2% | [3]; at 50.0 µM 65.9% | [4]; [8] 62% | [5]; [8] 68% | [5]; at 50.0 µM 68.9% | [6]; at 50.0 µM 62.5%

Cc1nc2c(=O)[nH]c3ccc(Cl)cc3c2o1
active: [3]; [8] 90% | [4]; at 50.0 µM 77.3% | [5]; [8] 75% | [6]; [8] 89%
inactive: [1]; [7] 3% | [1]; [8] 60% | [1]; at 50.0 µM 42.5% | [2]; [7] 3% | [2]; [8] 59% | [2]; at 50.0 µM 38.1% | [3]; [7] 9% | [3]; at 50.0 µM 40.7% | [4]; [7] 7% | [4]; [8] 12% | [5]; [7] 6% | [5]; at 50.0 µM 60.2% | [6]; [7] 8% | [6]; at 50.0 µM 46.2%

COC(=O)c1c(C(N)=O)c(C)n(NC(=O)c2ccccc2)c1C
inactive: [1]; [7] -6% | [1]; [8] 4% | [1]; at 50.0 µM 5.75% | [2]; [7] -5% | [2]; [8] -1% | [2]; at 50.0 µM 2.7% | [3]; [7] -6% | [3]; [8] 0% | [3]; at 50.0 µM 11.1% | [4]; [7] -4% | [4]; [8] 6% | [4]; at 50.0 µM 38.9% | [5]; [7] -4% | [5]; [8] 3% | [5]; at 50.0 µM -2.65% | [6]; [7] -4% | [6]; [8] 0% | [6]; at 50.0 µM 11.5%

O=C(c1ccccc1)c1ccccc1S(=O)(=O)Nc1ccccc1
active: [1]; [8] 79% | [3]; [8] 77% | [4]; [8] 86% | [5]; [8] 91% | [6]; [8] 87% | [6]; at 50.0 µM 72.8%
inactive: [1]; [7] -5% | [1]; at 50.0 µM 62.9% | [2]; [7] -2% | [2]; [8] 69% | [2]; at 50.0 µM 27.8% | [3]; [7] -3% | [3]; at 50.0 µM 30.2% | [4]; [7] -8% | [4]; at 50.0 µM 62.1% | [5]; [7] 4% | [5]; at 50.0 µM 64.2% | [6]; [7] -2%

CCS(CC)(CC)CC1CCCC2=CCC(P(=O)(c3ccccc3)c3ccccc3)CC21 (configuration not stated)
active: [1]; at 50.0 µM 87.2% | [2]; at 50.0 µM 78.7% | [3]; at 50.0 µM 87.8% | [6]; at 50.0 µM 71.7%
inactive: [1]; [7] 5% | [1]; [8] 5% | [2]; [7] 18% | [2]; [8] 18% | [3]; [7] 11% | [3]; [8] 11% | [4]; [7] 5% | [4]; [8] 5% | [4]; at 50.0 µM 24.2% | [5]; [7] -8% | [5]; [8] -8% | [5]; at 50.0 µM 67.8% | [6]; [7] -9% | [6]; [8] -9%

Nc1ccc(S(=O)(=O)Nc2nc3ccccc3nc2N2CCCCCC2)cc1
inactive: [1]; [7] 30% | [1]; at 50.0 µM 43.5% | [2]; [7] 30% | [2]; at 50.0 µM 48.1% | [3]; [7] 36% | [4]; [7] 40% | [5]; [7] 44% | [6]; [7] 39%
active: [1]; [8] 79% | [2]; [8] 87% | [3]; [8] 92% | [3]; at 50.0 µM 82.2% | [4]; [8] 92% | [4]; at 50.0 µM 82.5% | [5]; [8] 95% | [5]; at 50.0 µM 85.2% | [6]; [8] 90% | [6]; at 50.0 µM 85.6%

Oc1cc2ccccc2c2ccccc12
inactive: [1]; [7] 0% | [2]; [7] 2% | [3]; [7] 4% | [4]; [7] -15% | [5]; [7] 16% | [6]; [7] 6%
active: [1]; [8] 93% | [1]; at 50.0 µM 99.2% | [2]; [8] 83% | [2]; at 50.0 µM 99.2% | [3]; [8] 87% | [3]; at 50.0 µM 98.9% | [4]; [8] 97% | [4]; at 50.0 µM 98.5% | [5]; [8] 96% | [5]; at 50.0 µM 99.2% | [6]; [8] 93% | [6]; at 50.0 µM 98.9%

CC1=NC(=Cc2ccc(Cl)cc2)C(=O)N1n1c(-c2ccccc2)nc2ccccc2c1=O
active: [2]; [8] 83% | [2]; at 50.0 µM 70.2% | [3]; [8] 71% | [3]; at 50.0 µM 86% | [4]; [8] 83% | [4]; at 50.0 µM 80% | [5]; [8] 87% | [5]; at 50.0 µM 82% | [6]; at 50.0 µM 81.5%
inactive: [1]; [7] -8% | [1]; [8] 59% | [1]; at 50.0 µM 67.3% | [2]; [7] -10% | [3]; [7] -7% | [4]; [7] -24% | [5]; [7] -6% | [6]; [7] 5% | [6]; [8] 59%
